Screening data (PubChem)
This is a sample that favours compounds with a hit; in the whole collection about 16% have one here.
TDP1 block = qHTS Assay for Inhibitors of Tyrosyl-DNA Phosphodiesterase (TDP1) | recombinant TDP1, AlphaScreen DNA substrate cleavage | Potency, µM (doses to about 130 µM), most hits filed as inhibitors | 0.28% of 350,000 active; note: nearly all actives have a fitted effect of over 40% in size
Target sequence (Q9NUW8 whole entry, looked up): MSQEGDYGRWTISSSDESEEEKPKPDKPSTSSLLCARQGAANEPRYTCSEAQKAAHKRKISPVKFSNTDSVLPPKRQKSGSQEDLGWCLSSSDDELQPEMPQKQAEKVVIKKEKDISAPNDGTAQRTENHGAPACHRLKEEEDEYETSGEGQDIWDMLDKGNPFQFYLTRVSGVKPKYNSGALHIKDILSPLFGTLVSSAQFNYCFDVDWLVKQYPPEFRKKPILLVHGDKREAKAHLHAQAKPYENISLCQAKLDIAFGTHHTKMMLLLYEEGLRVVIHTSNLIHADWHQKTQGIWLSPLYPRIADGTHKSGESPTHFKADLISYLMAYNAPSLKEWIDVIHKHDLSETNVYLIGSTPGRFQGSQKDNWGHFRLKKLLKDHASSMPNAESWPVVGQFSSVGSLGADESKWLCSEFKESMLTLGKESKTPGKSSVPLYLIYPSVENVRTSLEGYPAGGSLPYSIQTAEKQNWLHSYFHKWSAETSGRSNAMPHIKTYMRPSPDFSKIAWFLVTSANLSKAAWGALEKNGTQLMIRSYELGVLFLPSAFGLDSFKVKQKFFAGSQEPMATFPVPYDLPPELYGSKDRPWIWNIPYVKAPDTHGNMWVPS
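Compounds were preincubated with Tdp1 (1 nM final) for 15 min at room temperature before substrate (15 nM final) started a 5 min reaction; beads (10 ug/ml final) were then added for 10 min before AlphaScreen detection.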
TDP1 cell noCPT = qHTS for Inhibitors of human tyrosyl-DNA phosphodiesterase 1 (TDP1): qHTS in cells in absence of CPT; DT40 Tdp1-/- hTDP1 cells, no CPT, ATP luminescence, 48 h; Potency, µM (highest dose often 46.2 µM), usual class: inhibitors; 15% of 420,000 active; AID 686978, 2013; note: nearly all actives have a fitted effect of over 55% in size
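Chicken DT40 Tdp1-/- cells stably complemented with human TDP1 were seeded at 400 cells/well with DMSO in place of 20 nM camptothecin. After compound pinning, cells grew at least 48 hr at 37 °C; viability read by CellTiter-Glo luminescence.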
DT40 TDP1 CPT = qHTS for Inhibitors of human tyrosyl-DNA phosphodiesterase 1 (TDP1): qHTS in cells in presence of CPT; Potency, µM (highest dose often 46.2 µM), actives largely listed as inhibitors; chicken DT40 Tdp1-/-;hTDP1 cells + 20 nM CPT, ATP luminescence, 48 h; AID 686979, 2013; 12% of 420,000 active; note: nearly all actives have a fitted effect of over 55% in size
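Chicken DT40 Tdp1-/- cells stably complemented with human TDP1 were seeded at 400 cells/well in medium containing 20 nM camptothecin, exposed to pin-transferred compounds, and grown at 37 °C for at least 48 hr. Viability was read as ATP luminescence.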
miR-21 reporter = qHTS Assay for Modulators of miRNAs and/orActivators of miR-21 | 340,000 tested, under 10 active | HeLa miR-21 FLuc reporter, luciferase, 48 h | Potency, µM (top dose mostly 38.3 µM), most hits filed as activators;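 note: miR-21 action dims this reporter so a rising signal means less miR-21 action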
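Luminescence from a firefly luciferase reporter carrying a miR-21 binding site downstream, stably expressed under a CMV promoter in HeLa cells that make miR-21 endogenously, reports miRNA modulation after 48 h compound exposure up to approximately 40uM final.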
uPA surface inh = qHTS for Inhibitors of Cell Surface uPA Generation | AID 540303, 2011 | cell surface uPA generation assay, qHTS | 0.31% of 330,000 active | Potency, µM (titrated, usually from 38.3 µM), usual class: inhibitors; active = well fitted inhibition curve with a large enough effect; inconclusive = small, poorly fitted or top-dose-only effect; inactive = no such curve, though single readings can be large or run the other way; tested in mouse RAW 264.7 cells; note: nearly all actives have a fitted effect of over 55% in size
Of the large screens only hits and unclear results are named; the others gave an inactive call. Unless noted, calls come from the whole dose curve; as a rule, active = well fitted curve in the direction sought with a large enough effect; inconclusive = small, poorly fitted or top-dose-only effect, or another doubt; inactive = no such curve, though single readings can be large; an effect the other way counts as inactive or inconclusive.

CCCOc1ccc2ccccc2c1/C=N/n1c(C)nnc1-n1nc(C)cc1C	TDP1 cell noCPT 3.3µM, DT40 TDP1 CPT 3.3µM
COCCNC(=O)c1ccc2c(Cl)c3c(nc2c1)CCC3	none (no result: TDP1 block)
COc1ccc(C(=O)NC(c2ccc(Cl)cc2)c2cc(Cl)c3cccnc3c2O)cc1 (centres undefined)	TDP1 cell noCPT 4.1µM, DT40 TDP1 CPT 3.7µM (no result: uPA surface inh)
Cn1ncc2cc3c(Nc4ccc(Cl)cc4)cccc3nc21	TDP1 cell noCPT 12µM, DT40 TDP1 CPT 21µM (no result: TDP1 block, miR-21 reporter, uPA surface inh)
C=C(C)Cn1c2ccc(NC(=O)CCc3cccc(Cl)c3)cc2c(=O)n1C	TDP1 cell noCPT 15µM, DT40 TDP1 CPT 18µM (no result: TDP1 block, miR-21 reporter, uPA surface inh)
CCn1cc(C(=O)NCCc2ccc(Cl)cc2)c(=O)c2cc(S(=O)(=O)N3CCOCC3)ccc21	none (no result: uPA surface inh)
Cc1ccc(NC(=O)c2cc(C)nc3c2c(C)nn3-c2cccc(Cl)c2C)c(C)c1	TDP1 cell noCPT inconclusive, DT40 TDP1 CPT inconclusive (no result: uPA surface inh)
O=C(CCCCCNC(=O)c1ccccc1Br)N=Nc1c(O)[nH]c2ccccc12	TDP1 block inconclusive, TDP1 cell noCPT inconclusive, DT40 TDP1 CPT 21µM
O=C(NC(=S)Nc1cccc([N+](=O)[O-])c1)c1ccco1	none
COc1cccc(C(=O)/C=C/Nc2ccc(S(=O)(=O)Nc3cccc(C(C)=O)c3)cc2)c1	TDP1 cell noCPT 16µM, DT40 TDP1 CPT 18µM, miR-21 reporter inconclusive
COC(=O)C1=C(C(=O)OC)[C@@H]2N(Cc3ccccc3)c3ccccc3[C@@]23C[C@@H](C(=O)OC)N(C(=O)c2ccc(Br)cc2)C3=N1	TDP1 cell noCPT 18µM, DT40 TDP1 CPT inconclusive, uPA surface inh inconclusive
COc1ccc(OC)c(C2CC(=O)Nc3ccc4ccccc4c32)c1 (centres undefined)	TDP1 cell noCPT inconclusive, DT40 TDP1 CPT inconclusive (no result: uPA surface inh)
Cc1ccc(-c2nnc3sc(C4COc5ccccc5O4)nn23)cc1 (centres undefined)	TDP1 cell noCPT 23µM, DT40 TDP1 CPT inconclusive (no result: uPA surface inh)
CC(Nc1nc(-c2ccc(F)cc2)cs1)c1nc2cc(C(F)(F)F)ccc2n1CCCO (centres undefined)	TDP1 cell noCPT 16µM, DT40 TDP1 CPT inconclusive (no result: TDP1 block, miR-21 reporter)
Cc1ccc(/C=C/C(=O)NC(=S)Nc2ccccc2C(=O)NC2CCCCC2)cc1	TDP1 cell noCPT 12µM, DT40 TDP1 CPT 13µM
CN1CCCC(OC(=O)c2cccc(Br)c2)C1 (centres undefined)	none (no result: TDP1 block)
COc1ccc(C2CC3(CC(C)(C)NC(=S)N3)Oc3cc(O)cc(C)c32)cc1 (centres undefined)	TDP1 cell noCPT 8.2µM, DT40 TDP1 CPT 9.2µM
O=C(NC1CCCCC1)C(c1cccnc1)N(C(=O)CCl)c1ccc(F)cc1 (centres undefined)	TDP1 cell noCPT 0.58µM, DT40 TDP1 CPT 0.52µM, miR-21 reporter inconclusive
CCN1C(=O)C(O)(C2COC(C)(C)CC2=O)c2ccccc21 (centres undefined)	TDP1 cell noCPT 8.2µM, DT40 TDP1 CPT 13µM
Cc1cccc(C(=O)Nc2cccc(C(=O)N/N=C/c3ccccn3)c2)c1	TDP1 cell noCPT inconclusive (no result: TDP1 block)
O=C(NCc1cccc(C(F)(F)F)c1)c1ccc2sc([C@@H]3O[C@H](CO)[C@H](O)[C@H](O)[C@H]3O)nc2c1	none (no result: TDP1 block, miR-21 reporter, uPA surface inh)
CCCNC(=O)c1ccc(N2CCC3(CC2)CC(c2ccccc2)=NO3)c(NC(=O)c2ccccc2)c1	TDP1 cell noCPT 15µM, DT40 TDP1 CPT 5.8µM (no result: TDP1 block)
CC(C)NC(=O)COc1coc(CN2CCN(c3cccc(Cl)c3)CC2)cc1=O	none
Cc1nc2sccn2c(=O)c1S(=O)(=O)NCC1CCN(Cc2ccccc2Cl)CC1	none
COC1[C@@H](OC)C[C@H](C)[C@@H](OC)C2=CC(=O)C=C(NC(=O)/C(C)=C/C=C\[C@H](OC)[C@@H](OC(N)=O)/C(C)=C/[C@@H]1C)C2=O (some centres undefined)	none (no result: TDP1 cell noCPT, DT40 TDP1 CPT, miR-21 reporter, uPA surface inh)
COc1cc(/C=C/C(=O)c2ccc(NS(=O)(=O)c3ccc(C)cc3)cc2)ccc1OC(F)F	TDP1 cell noCPT 18µM, DT40 TDP1 CPT inconclusive, miR-21 reporter inconclusive
COC(CNC(=O)CCCn1nnnc1CN1CCOCC1)c1cccs1 (centres undefined)	none (no result: TDP1 block)
CS(=O)(=O)c1ccc(C(=O)N2CC(=O)Nc3ccccc32)cc1	none
CSC(=S)N/N=C(\C)c1ccccc1	TDP1 cell noCPT inconclusive, DT40 TDP1 CPT 3.3µM
Cc1ccc(Cn2nnc3c(=O)[nH]c(C4CCN(S(=O)(=O)c5cc(C)ccc5C)CC4)nc32)cc1	TDP1 cell noCPT 23µM, DT40 TDP1 CPT inconclusive
O=C(/C=C/c1ccco1)NC(=S)Nc1cccc([N+](=O)[O-])c1	TDP1 cell noCPT 14.6µM, DT40 TDP1 CPT inconclusive
CC1CCN(C(=O)Cn2cc(SCC(=O)NCc3ccccc3)c3ccccc32)CC1	TDP1 cell noCPT inconclusive, DT40 TDP1 CPT inconclusive (no result: uPA surface inh)
CCn1c(CNc2cccc(C(F)(F)F)c2)n[nH]c1=S	none
CCC(=O)N(CCc1ccccc1)Cc1cc2ccc(OC)cc2[nH]c1=O	TDP1 cell noCPT inconclusive (no result: TDP1 block)
O=C(Cn1c(C(=O)N2CCc3ccccc3C2)cc2sccc21)c1ccccc1	TDP1 cell noCPT inconclusive, DT40 TDP1 CPT 29µM (no result: uPA surface inh)
Cc1ccc(NC(=O)CN2C(=O)COc3ccc(S(=O)(=O)N4CCCCCC4)cc32)cc1C	TDP1 cell noCPT 15µM, DT40 TDP1 CPT inconclusive (no result: uPA surface inh)
COc1ccc(CCNC(=O)c2ccc(N(C)S(=O)(=O)c3ccccc3)cc2)cc1	TDP1 cell noCPT inconclusive, DT40 TDP1 CPT inconclusive
C#CCN1C(=O)S/C(=C\c2ccc(-c3ccc(C(=O)O)cc3C)o2)C1=O	none (no result: TDP1 block)
COC(=O)Oc1cncc(C(=O)O)c1	none
N#Cc1c(C#N)c(-c2ccccc2)n(-c2ccccc2)c1N	TDP1 cell noCPT 12µM, DT40 TDP1 CPT 15µM
COc1ccc2[nH]cc(CCNc3cc(-c4ccc(C(=O)N(C)C)cc4)ncn3)c2c1	DT40 TDP1 CPT inconclusive (no result: TDP1 block, miR-21 reporter, uPA surface inh)
Cc1cc(C)cc(N(CCC#N)C(=O)COC(=O)c2ccccc2SCC(=O)N2CCCC2)c1	TDP1 cell noCPT inconclusive, DT40 TDP1 CPT inconclusive
COc1ccc2nc(C)cc(N3CCOCC3)c2c1	none (no result: uPA surface inh)
Cc1ccccc1C(=O)Nc1cccc(C(=O)OCc2cc(=O)n3nc(C4CC4)sc3n2)c1	TDP1 cell noCPT inconclusive, DT40 TDP1 CPT inconclusive (no result: uPA surface inh)
COc1ccc(OC)c(S(=O)(=O)N/N=C\c2cn(CC(N)=O)c3ccccc23)c1	TDP1 cell noCPT inconclusive, DT40 TDP1 CPT 13µM
COc1ccccc1CN1CC(C(=O)NCCC2=CCCCC2)CCC1=O (centres undefined)	DT40 TDP1 CPT inconclusive
CCCSc1nc(=O)c2c(n1C)NC(=O)CC2c1cccc(F)c1F (centres undefined)	TDP1 block inconclusive (no result: uPA surface inh)
Cn1c(=O)n(C)c2cc(N3CCCC3)c(NC(=O)c3cccc(F)c3)cc21	TDP1 cell noCPT inconclusive, DT40 TDP1 CPT inconclusive
COc1cc(C(=O)OCC(=O)N2CCN(S(=O)(=O)c3ccc(C)cc3C)CC2)c([N+](=O)[O-])cc1OC	TDP1 cell noCPT 20.6µM, DT40 TDP1 CPT inconclusive (no result: TDP1 block, miR-21 reporter)
O=C(NC12CC3CC(CC(C3)C1)C2)c1ccc([N+](=O)[O-])cc1	DT40 TDP1 CPT inconclusive, uPA surface inh inconclusive (no result: TDP1 block)
Oc1ccc(Nc2nc(-c3ccccc3O)nc3ccccc23)cc1	TDP1 cell noCPT inconclusive, DT40 TDP1 CPT inconclusive (no result: TDP1 block)
COc1ccc(/C=C/C(=O)OCC(=O)NCc2ccccc2)cc1OC	TDP1 cell noCPT 16µM, DT40 TDP1 CPT 21µM, uPA surface inh inconclusive (no result: miR-21 reporter)
